Growth data for eight molecules are collected here from PubChem BioAssay (NCI).

Some test systems named below: HCT-15 colon; HT29 colon; SNB-75 CNS; SNB-19 CNS; U251 CNS; PC-3 prostate; SK-MEL-5 melanoma; UACC-62 melanoma; LOX IMVI melanoma; SK-MEL-28 melanoma; SK-MEL-2 melanoma; EKVX NSCLC; SN12C renal; UO-31 renal; TK-10 renal; ACHN renal; CAKI-1 renal; A498 renal; CCRF-CEM leukemia; MOLT-4 leukemia.
Assay in all cases: NCI-60 one-dose screen, 48 h (100 = growth as untreated, 0 = no growth, -100 = all killed)
Holding throughout (conditions): 10 µM

About 83,000 compounds went through this panel and 20% of them were active in at least one assay; those are over-represented in the sample as a whole.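 The test compound was applied at a single concentration to cells in 96-well plates for 48 hours, and percent growth was recorded.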 Values without a mark were called inactive. Activity calls are given as the source filed them. How the source made its calls: active means growth percent below 10; inactive means the rest.

As to `C=C(C)[C@@H]1CC[C@]2(C)[C@H](CC=C3[C@@H]4CC(C)(C)CC[C@]4(C(=O)N4CCOCC4)CC[C@]32C)[C@@]1(C)CCCN`, the growth in the assay on HCT-15 colon is -83.6% (active); in the assay on HT29 colon, -91% (active); in the assay with SNB-75 CNS, -91.2% (active); in the assay on SNB-19 CNS, -93.7% (active); with U251 CNS it was -81.2% (active); in the assay on PC-3 prostate it was -79.8% (active). Moreover, the growth in the assay on SK-MEL-5 melanoma is -96.5% (active); with UACC-62 melanoma, -93.8% (active); in the assay on LOX IMVI melanoma, -81.7% (active); in the assay on SK-MEL-28 melanoma it was -97% (active); in the assay on SK-MEL-2 melanoma it was -92.1% (active); in the assay on EKVX NSCLC it was -84.1% (active). Further, the growth was -89.1% (active) with SN12C renal; -100% (active) in the assay on UO-31 renal; -95.7% (active) in the assay on TK-10 renal; -100% (active) in the assay on ACHN renal; -96.3% (active) in the assay on CAKI-1 renal; -89.5% (active) in the assay on A498 renal. The growth in the assay with CCRF-CEM leukemia is -57.2% (active).

In the case of `CCCS(=O)(=O)c1oc(-c2ccc(F)cc2)nc1S(=O)(=O)c1ccc(F)cc1`, the growth with HCT-15 colon is -81.3% (active); in the assay with HT29 colon, -69.6% (active); in the assay on SNB-75 CNS, 53.4%; in the assay on SNB-19 CNS it was 82.6%; in the assay with U251 CNS, 31.7%; in the assay with PC-3 prostate, 80.7%. The growth is 41.8% in the assay with SK-MEL-5 melanoma; 22% in the assay with UACC-62 melanoma; -100% (active) in the assay with LOX IMVI melanoma; -98.7% (active) in the assay with SK-MEL-28 melanoma; 36.7% in the assay on SK-MEL-2 melanoma; 82.8% with EKVX NSCLC. For the same molecule, the growth with SN12C renal is -85.4% (active); in the assay with UO-31 renal it was -100% (active); in the assay on TK-10 renal, -97.2% (active); in the assay on ACHN renal, -100% (active); with CAKI-1 renal, -92.2% (active); with A498 renal it was 113%. In addition, in the assay with CCRF-CEM leukemia, the growth is -51.3% (active).

As for `O=C(NO)c1ccc(CNC(=O)[C@H]2Cc3c([nH]c4ccccc34)[C@H](c3ccc(Cl)cc3)N2)cc1`, the growth in the assay with HCT-15 colon is 30.5%; in the assay with HT29 colon, 21.5%; in the assay with SNB-75 CNS, 39.6%; with SNB-19 CNS it was 15.5%; with U251 CNS it was -4.01% (active); in the assay with PC-3 prostate, 21.4%. In addition, the growth is -70.8% (active) with SK-MEL-5 melanoma; -49.8% (active) with UACC-62 melanoma; -88.4% (active) in the assay on LOX IMVI melanoma; 1.81% (active) with SK-MEL-28 melanoma; -21.5% (active) in the assay on SK-MEL-2 melanoma; 25% in the assay on EKVX NSCLC. For the same molecule, the growth is 15.1% with SN12C renal; 21.8% in the assay with UO-31 renal; 4.19% (active) in the assay on TK-10 renal; 28.6% in the assay with ACHN renal; 29% in the assay on CAKI-1 renal; -6.62% (active) in the assay with A498 renal. Moreover, the growth in the assay on CCRF-CEM leukemia is 17.4%; in the assay on MOLT-4 leukemia, 5.97% (active).

With `CC(=O)Nc1nc(-c2ccc(N3CCN(C)CC3)c(NS(=O)(=O)c3cccc4c(N(C)C)cccc34)c2)cs1`, the growth with HCT-15 colon is 18.5%; in the assay on HT29 colon it was 21.7%; in the assay with SNB-75 CNS, 56.5%; in the assay with SNB-19 CNS, 58.8%; in the assay with U251 CNS, 28.1%; in the assay on PC-3 prostate, 48.7%. Besides, the growth in the assay on SK-MEL-5 melanoma was 12.5%; in the assay on UACC-62 melanoma, 13.1%; in the assay with LOX IMVI melanoma, -35.6% (active); in the assay on SK-MEL-28 melanoma, -80.1% (active); in the assay with SK-MEL-2 melanoma, 65.3%; in the assay on EKVX NSCLC, 69.9%. For the same molecule, the growth in the assay on SN12C renal is 75.6%; in the assay with UO-31 renal it was 60%; in the assay with TK-10 renal it was 84.3%; in the assay on ACHN renal, 60.7%; with CAKI-1 renal, 66.5%; in the assay with A498 renal it was 117%. The growth in the assay with CCRF-CEM leukemia is 8.38% (active).

As to `CN1CCN(c2ccc(C(=O)/C=C/c3ccc(C#N)cc3)cc2)CC1`, the growth with HCT-15 colon is 33.6%; with HT29 colon, 35.4%; in the assay with SNB-75 CNS, 94.2%; in the assay on SNB-19 CNS, 79.3%; in the assay with U251 CNS, 49.9%; with PC-3 prostate it was 94.7%. Moreover, the growth with SK-MEL-5 melanoma is 83.9%; in the assay with UACC-62 melanoma, 79.9%; in the assay on LOX IMVI melanoma it was 16.7%; with SK-MEL-28 melanoma, 108%; in the assay with SK-MEL-2 melanoma it was 104%; in the assay on EKVX NSCLC, 82%. Further, the growth in the assay on SN12C renal is 73.8%; in the assay on UO-31 renal, 61.8%; with TK-10 renal it was 102%; in the assay on ACHN renal, 83.5%; with CAKI-1 renal it was 63.8%; in the assay with A498 renal, 103%. In addition, in the assay with CCRF-CEM leukemia, the growth is 65.9%.

Turning to `CC(=O)NCC1=C(C)C=C2C(=O)[C@](C)(O)C3(CC3)C(C)=C21`, the growth in the assay with HCT-15 colon is -20% (active); in the assay on HT29 colon, -20.4% (active); in the assay on SNB-75 CNS, -74.5% (active); with SNB-19 CNS, -49.8% (active); with U251 CNS it was -13.2% (active); in the assay with PC-3 prostate, 2.77% (active). Further, the growth is -84.7% (active) with SK-MEL-5 melanoma; -91% (active) in the assay on UACC-62 melanoma; -49.3% (active) with LOX IMVI melanoma; -93.3% (active) with SK-MEL-28 melanoma; -74.7% (active) in the assay on SK-MEL-2 melanoma; -26.1% (active) in the assay on EKVX NSCLC. Further, the growth is -74.7% (active) in the assay with SN12C renal; -32.2% (active) with UO-31 renal; -6.87% (active) in the assay on TK-10 renal; -37.4% (active) in the assay on ACHN renal; -31.6% (active) in the assay with CAKI-1 renal; -70.4% (active) in the assay with A498 renal. Moreover, the growth in the assay with CCRF-CEM leukemia is 51.9%.

Consider `C/C(=N\N=C\c1ccc(N(C)C)cc1)c1ccc2c(c1)Nc1ccccc1S2`, for which the growth in the assay with HCT-15 colon was 22%; with HT29 colon, 52.5%; with SNB-75 CNS, 69.6%; in the assay on SNB-19 CNS, 63.1%; in the assay with U251 CNS it was 29.4%; in the assay on PC-3 prostate, 54%. Further, the growth was 36.1% in the assay with SK-MEL-5 melanoma; 70.7% in the assay on UACC-62 melanoma; 55% in the assay with LOX IMVI melanoma; 85.7% in the assay on SK-MEL-28 melanoma; 84.6% with SK-MEL-2 melanoma; 47.1% in the assay on EKVX NSCLC. In addition, the growth is 49.8% in the assay on SN12C renal; 57.4% in the assay with UO-31 renal; 70.6% with TK-10 renal; 50.8% in the assay on ACHN renal; 56.5% with CAKI-1 renal; 86.4% with A498 renal. Besides, the growth in the assay on CCRF-CEM leukemia is 59.5%.

`C=C(C)[C@@H]1CC[C@]2(COP(=O)(OCC)OCC)CC[C@]3(C)[C@H](CC[C@@H]4[C@@](C)(CCCN)[C@H](C(=C)C)CC[C@]43C)[C@@H]12`: the growth with HCT-15 colon was 9.75% (active); with HT29 colon it was 5.73% (active); in the assay on SNB-75 CNS, 34.4%; in the assay on SNB-19 CNS, 40.4%; in the assay with U251 CNS, 21%; in the assay with PC-3 prostate it was 13.1%. Further, the growth with SK-MEL-5 melanoma was -47.6% (active); with UACC-62 melanoma, 35.3%; with LOX IMVI melanoma, 1.01% (active); with SK-MEL-28 melanoma, 31.7%; in the assay on SK-MEL-2 melanoma it was 27.2%; in the assay with EKVX NSCLC it was 21.6%. The growth was 14.7% with SN12C renal; 16.7% in the assay on UO-31 renal; 57.4% with TK-10 renal; 22.3% in the assay on ACHN renal; 19.5% in the assay on CAKI-1 renal; 61.1% with A498 renal. For the same molecule, in the assay with CCRF-CEM leukemia, the growth is 2.27% (active).
